In PubChem BioAssay AID488839 (Broad Institute, 2010):
Hit rate of the full screen: of about 330,000 compounds, about 35 (0.01%) were called active.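 Rule for the calls: active = highest replicate inhibition of at least 50% and at least 75% of replicates reaching 50%; inconclusive = only one of the two criteria met; inactive = both criteria failed.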 The list is a sample of the results.

Each molecule was assayed against Cyclin-dependent kinase 5 (Homo sapiens) + Cyclin-dependent kinase 5 activator 1 (Homo sapiens) (UniProt Q00535+Q15078) (assay: inhibitors of human CDK5/p35 kinase, primary screen, biochemical, single concentration (AID 488839;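 note: plate controls were DMSO neutral control for no effect and GW8510 at 10 µM for full effect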)). Conditions: Recombinant CDK5/p35, ADP-Glo luminescence, 60 min; at 10 µM; stronger effect = higher value.
Cyclin-dependent kinase 5 (Homo sapiens) + Cyclin-dependent kinase 5 activator 1 (Homo sapiens), sequence (Q00535 whole entry, looked up): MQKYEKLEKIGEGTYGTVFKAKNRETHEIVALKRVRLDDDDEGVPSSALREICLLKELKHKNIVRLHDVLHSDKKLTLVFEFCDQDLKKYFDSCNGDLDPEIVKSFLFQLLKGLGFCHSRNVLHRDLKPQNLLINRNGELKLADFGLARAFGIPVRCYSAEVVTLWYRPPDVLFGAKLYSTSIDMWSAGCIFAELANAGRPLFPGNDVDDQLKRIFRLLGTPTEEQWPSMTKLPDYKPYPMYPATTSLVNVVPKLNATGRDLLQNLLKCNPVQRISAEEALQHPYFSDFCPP
Cyclin-dependent kinase 5 (Homo sapiens) + Cyclin-dependent kinase 5 activator 1 (Homo sapiens), sequence (Q15078 whole entry, looked up): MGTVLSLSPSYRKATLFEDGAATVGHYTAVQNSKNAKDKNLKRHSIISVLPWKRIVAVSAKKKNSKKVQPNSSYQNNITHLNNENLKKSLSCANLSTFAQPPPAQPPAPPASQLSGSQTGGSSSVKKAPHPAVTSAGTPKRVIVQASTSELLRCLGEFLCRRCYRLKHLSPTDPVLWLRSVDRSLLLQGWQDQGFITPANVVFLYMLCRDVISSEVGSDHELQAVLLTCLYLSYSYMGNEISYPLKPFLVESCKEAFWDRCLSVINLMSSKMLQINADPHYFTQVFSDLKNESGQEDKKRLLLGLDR

inhibition, inactive:
CON(C)S(=O)(=O)c1ccc2c(c1)NC(=O)C1CCCN21 (stereo not given) -2.05%
Cc1ccc(OCCCCc2c(C)n[nH]c2C)cc1 0.0918%
COC(=O)c1cc(S(=O)(=O)Nc2ccc(C)c(F)c2)c[nH]1 1.29%
O=c1cc(Cl)c2ccccc2n1-c1ccccc1 -0.318%
COc1ccc(C(=O)N2CCN(c3ccc(C(C)=O)cc3F)CC2)cc1S(=O)(=O)NC1CC1 0.384%
COc1ccc(C(C)NC(=S)NC2CCCCC2)cc1OC (stereo not given) -2.83%
CCOc1ccccc1NC(=O)COc1ccc(S(=O)(=O)N2CCCC2)cc1 -0.338%
COc1ccc(CCNC(=O)CCc2cn(C)c3ccccc23)c(OC)c1 1.21%
COc1ccc(-c2nc(CN3CCN(c4ncccn4)CC3)c(C)o2)cc1C 0.124%
COc1ccc(S(=O)(=O)N(CCCN2CCCC2=O)Cc2cc3c(C)ccc(C)c3[nH]c2=O)cc1 -2.49%
CCCCN(CC(=O)Nc1cccc(S(=O)(=O)N2CCCC2)c1)Cc1nc2ccccc2c(=O)[nH]1 0.255%
C=CCn1c(-c2ccccc2OCC)n[nH]c1=S -0.312%
Cc1ccc(NC2CCCN(C(=O)CCc3cn[nH]c3)C2)cc1C (stereo not given) 0.302%
CCCNC(=O)NCc1ccc(N2CCCC2=O)cc1 -1.59%
Cc1nn(-c2ccccc2)c(CC(C)(C)C(=O)O)c1C(=O)O 0.362%
O=C1c2ccccc2C(O)N1Cc1ccccc1Cl (stereo not given) -1.45%
Cc1cccc(-n2c(SCC(=O)Nc3cccc(S(=O)(=O)NC4=NCCCCC4)c3)nc3ccccc3c2=O)c1C 0.0416%
CN(C(=O)CC1C(=O)NCCN1Cc1ccc2ccccc2c1)C1CCOCC1 (stereo not given) 0.878%
COc1ccc(C(C)NC(=O)C2CCCC2)cc1 (stereo not given) -1.29%
O=C(NCCc1nnc2ccc(SCC(=O)N3CCOCC3)nn12)c1ccccc1 -3.67%
CCOC(=O)c1cnc2ccc(F)cc2c1Nc1ccc2c(c1)OCCO2 -0.0856%
Cc1ccc(NS(=O)(=O)c2c(C)[nH]c(=O)[nH]c2=O)cc1C -1.59%
CC1CCCCC1NCC(=O)Nc1ccccc1C(=O)Nc1ccccc1 (stereo not given) -1.88%
COCCn1c(SC(C)C(=O)NC2CC2)nnc1-c1cccc(C)c1 (stereo not given) -7.75%
COCC(C)n1c(C)cc(C(=O)COc2ccc(C)nc2[N+](=O)[O-])c1C (stereo not given) 1.15%
Cc1nnc(SC(C(=O)c2ccccc2)c2ccccc2)[nH]c1=O (stereo not given) 0.641%
COc1cccc(CN2C(=O)CCC2(C)C(=O)NC2CCCCCC2)c1 (stereo not given) 1.09%
COc1cccc2c1OCC(C(=O)NCc1ccc(Cl)cc1Cl)=C2 -2.22%
COc1ccc(CCNC(=O)CCC(=O)NC2CCCCC2)cc1OC 1.39%
CC(=O)Nc1ccc(NC(=O)C(C)OC(=O)C2CC(=O)N(CCc3ccccc3)C2)cc1 (stereo not given) -2.5%
CC1(C)CC(=O)C(C2=NC(C)(C)Cc3ccccc32)=C(O)C1 0.357%
COc1ccc(-n2nc3c(c2NC(=O)c2ccc(N4C(=O)CCC4=O)cc2)CSC3)cc1 2.36%
Brc1ccc(-c2n(-c3ccccn3)c3ccccc3[n+]2-c2ccccn2)cc1 3.32%
C=CCNC(=S)NNc1ncnc2sc3c(c12)CC(C)(C)OC3 -1.36%
Cc1ccc(S(=O)(=O)N2C3C=CC(C3)C2C(=O)O)cc1 (stereo not given) -7.35%
O=C(Cn1cnc2c(OCc3ccccc3)ncnc21)NCCCn1ccnc1 1.18%
CC(C)c1ccc(Nc2nnc(SCC(=O)c3nnc(-c4ccccc4)o3)s2)cc1 1.49%
Cc1cc(C(C)(C)C)cc(S(=O)(=O)Nc2ccc(C(=O)O)cc2)c1C 0.418%
Cc1ccc(SCC2=NNC(=O)C2)cc1 0.0205%
CC(C)C(NC(=O)c1c(F)cccc1F)C(=O)NCc1ccncc1 (stereo not given) -1.58%
Cc1ccc(N(C(=O)c2ccc(S(=O)(=O)N(C)C)cc2)C2C=CS(=O)(=O)C2)cc1 (stereo not given) 1.14%
COc1ccc(Cl)cc1NC(=O)CN(C)Cc1ccc(OC)c(OC)c1 -3.62%
CCOC(=O)N1CCC(NC(=O)Cn2cc3c(n2)CCCCC3)CC1 3.25%
CCCc1nc2oc3c(=O)[nH]cnc3c2c2c1COC(C)(C)C2 -0.359%
CCOC(=O)c1c(NC(C)=O)sc2c(O)c(Br)ccc12 -0.579%
Cc1ccc(C)c(NC(=O)COC(=O)CSc2ccccc2)c1 -0.511%
CCc1cc2c(=O)c(-c3nc4ccccc4n3C)c(CCCC(=O)O)oc2cc1OC(=O)C(C)(C)C -1.94%
O=C(CN1CCOCC1)Nc1c2c(nc3c1CCC3)CCC2 -2.33%
O=C(COC(=O)CNC(=O)C1CCCCC1)NCc1ccccc1 1.54%
CCCCc1nc(SCC(=O)Nc2nnc(C(C)C)s2)n[nH]1 -0.0356%
